Experimental data taken from PubChem BioAssay (Tox21).
Several values for one entry are separate records, joined by “and”; a condition that tells them apart may be missing. Equal entries are not always repeated. Inconclusive results are not listed. Where a call stands in place of a potency, no number is given. Where a structure was tested more than once in an assay, its records may differ in their call. Activity calls are given as the source filed them. Unless noted, the call rests on the fitted dose curve; in most records, active means well fitted curve in the direction sought with a large enough effect in the repeat runs; inconclusive means weak or mixed curves; inactive means no such curve, though single readings can be large; an effect the other way counts as inactive or inconclusive.

Tests used:
[1] = qHTS assay to identify small molecule agonists of the peroxisome proliferator-activated receptor delta (PPARd) signaling pathway - cell viability counter screen (AID 743211); further: nearly all actives have a fitted effect of over 55% in size; further: potency means the concentration at half of the fitted maximal effect
Method in brief: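 qHTS cell viability: PPARd-bla HEK293H; 17 h cpd, 37C; CellTiter-Glo, luminescence at 30 min RT.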

[2] = qHTS assay to identify small molecule antagonists of the peroxisome proliferator-activated receptor delta (PPARd) signaling pathway - cell viability counter screen (AID 743213); further: nearly all actives have a fitted effect of over 50% in size
Method in brief: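 CellTiter-Glo was added to PPARd-bla HEK293H wells following 17 h compound treatment in the presence of 300 nM L165041. Luminescence was recorded after 30 min at room temperature.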

[3] = target: Peroxisome proliferator-activated receptor delta (Homo sapiens) (UniProt Q03181); assay: qHTS assay to identify small molecule antagonists of the peroxisome proliferator-activated receptor delta (PPARd) signaling pathway (AID 743215; active means well fitted inhibition curve with a large enough effect in the signal ratio in the repeat runs, not every such curve was filed as active; the % refers to the signal ratio;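 further: cells stimulated with agonist L165041 at 300 nM final during compound exposure; series mostly up to about 62 µM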)
Peroxisome proliferator-activated receptor delta (Homo sapiens), sequence (Q03181 whole entry, looked up): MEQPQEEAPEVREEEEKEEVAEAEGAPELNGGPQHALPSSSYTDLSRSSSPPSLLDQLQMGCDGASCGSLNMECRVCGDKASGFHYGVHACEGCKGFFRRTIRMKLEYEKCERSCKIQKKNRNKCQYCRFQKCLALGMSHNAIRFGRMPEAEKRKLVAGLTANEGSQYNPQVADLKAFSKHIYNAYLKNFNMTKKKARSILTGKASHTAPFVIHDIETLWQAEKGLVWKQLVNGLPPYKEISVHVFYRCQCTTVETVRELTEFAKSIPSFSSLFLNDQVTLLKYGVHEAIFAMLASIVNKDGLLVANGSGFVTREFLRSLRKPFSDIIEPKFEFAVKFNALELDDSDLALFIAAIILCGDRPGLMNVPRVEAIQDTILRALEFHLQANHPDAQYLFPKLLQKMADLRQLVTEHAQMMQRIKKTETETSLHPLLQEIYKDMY
Method in brief: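 HEK293H UAS-bla, PPARd; agonist L165041 300 nM final with cpd in DMSO; 37 C 17 h; FRET substrate, RT 2 h; fluorescence intensity.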

[4] = qHTS assay to identify small molecule agonists of the farnesoid-X-receptor (FXR) signaling pathway - cell viability counter screen (AID 743218); further: nearly all actives have a fitted effect of over 45% in size
Method in brief: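 Parallel cytotoxicity test: compound-treated (16 h, 37 C) HEK 293T FXR-bla reporter cells were lysed with CellTiter-Glo and luminescence recorded.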

[5] = qHTS assay to identify small molecule antagonists of the farnesoid-X-receptor (FXR) signaling pathway - cell viability counter screen (AID 743221; active means well fitted cell-killing curve with a large enough effect in the repeat runs, not every such curve was filed as active; further: nearly all actives have a fitted effect of over 50% in size)
Method in brief: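 After a 5 h settling period, FXR-bla HEK 293T cells receive compound and chenodeoxycholic acid (50 uM final) and incubate 16 h at 37 C; CellTiter-Glo luminescence, read after 30 min at room temperature, reports cell viability.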

[6] = target: Vitamin D3 receptor (Homo sapiens) (UniProt P11473); assay: qHTS assay to identify small molecule agonists of the vitamin D receptor (VDR) signaling pathway (AID 743222; calls by dose curve)
Vitamin D3 receptor (Homo sapiens), sequence (P11473 whole entry, looked up): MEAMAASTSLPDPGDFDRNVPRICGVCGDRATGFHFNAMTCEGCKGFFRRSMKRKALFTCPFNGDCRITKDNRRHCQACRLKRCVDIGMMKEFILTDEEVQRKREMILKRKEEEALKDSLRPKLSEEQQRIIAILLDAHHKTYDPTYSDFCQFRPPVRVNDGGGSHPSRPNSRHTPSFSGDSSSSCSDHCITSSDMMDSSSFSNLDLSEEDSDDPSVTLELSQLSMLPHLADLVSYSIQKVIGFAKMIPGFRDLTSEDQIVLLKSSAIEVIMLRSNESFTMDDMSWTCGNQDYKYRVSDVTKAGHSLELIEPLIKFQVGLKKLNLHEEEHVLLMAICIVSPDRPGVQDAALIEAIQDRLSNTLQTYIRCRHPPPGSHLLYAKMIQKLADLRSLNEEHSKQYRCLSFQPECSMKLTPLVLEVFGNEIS
Method in brief: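 In VDR-bla cells, compound-induced beta-lactamase expression is quantified by FRET substrate fluorescence. Treatment lasts 16 h at 37C; substrate develops 2 h at room temperature.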

[7] = target: Vitamin D3 receptor (Homo sapiens) (UniProt P11473); assay: qHTS assay to identify small molecule antagonists of the vitamin D receptor (VDR) signaling pathway (AID 743223; active means well fitted inhibition curve with a large enough effect in the signal ratio in the repeat runs, not every such curve was filed as active; the % refers to the signal ratio)
Method in brief: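 Reporter line VDR-bla; stimulus 1alpha,25-(OH)2 vitamin D3, 3 nM final; compound co-addition, 16 h 37C/5% CO2; LiveBLAzer B/G substrate 2 h RT; fluorescence intensity.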

[8] = qHTS assay to identify small molecule agonists of the vitamin D receptor (VDR) signaling pathway - cell viability counter screen (AID 743224); further: series mostly up to about 63 µM; nearly all actives have a fitted effect of over 50% in size
Method in brief: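 Plated VDR-bla cells (4 h, 37C) received compound, incubated 16 h, then LiveBLAzer substrate 2 h RT; CellTiter-Glo added afterwards, luminescence read at 30 min.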

[9] = qHTS assay to identify small molecule antagonists of the vitamin D receptor (VDR) signaling pathway - cell viability counter screen (AID 743225); further: nearly all actives have a fitted effect of over 50% in size
Method in brief: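 Parallel cytotoxicity test: VDR-UAS-bla HEK 293T, 3 nM (final) 1-alpha,25-dihydroxyvitamin D3 with test compound, 16 h, 37C. Endpoint is CellTiter-Glo luminescence in the same wells.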

[10] = qHTS assay to identify small molecule agonists of the NFkB signaling pathway (AID 1159509; active means well fitted curve in the direction sought with a large enough effect in the signal ratio in the repeat runs, not every such curve was filed as active; the % refers to the signal ratio; further: series mostly up to about 61 µM)
Method in brief: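 NFkB-bla ME-180 cells with a beta-lactamase reporter under an NF-kB response element were plated overnight, treated with compounds in DMSO for 5 hr at 37 C, then loaded with FRET substrate for 1.5 hr at room temperature.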

[11] = qHTS assay to identify small molecule agonists of the NFkB signaling pathway - cell viability counter screen (AID 1159515; calls by dose curve; further: series mostly up to about 61 µM; nearly all actives have a fitted effect of over 55% in size)
Method in brief: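 Using the same wells as the NFkB reporter read, ME-180 NFkB-bla cells given compounds for 5 hr were assessed for viability via CellTiter-Glo, with luminescence taken after a 30 min room-temperature incubation.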

[12] = qHTS assay to identify small molecule agonists of the endoplasmic reticulum stress response signaling pathway (AID 1159516; active means well fitted activation curve with a large enough effect in the signal ratio in the repeat runs, not every such curve was filed as active; the % refers to the signal ratio)
Method in brief: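 An ESRE-bla HeLa cell assay: compounds were pin-transferred from DMSO onto overnight-plated cells and left 5 hr at 37 C. Substrate was then loaded for 2 hr at room temperature before reading fluorescence at 460 nm and 530 nm.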

[13] = qHTS assay to identify small molecule agonists of the endoplasmic reticulum stress response signaling pathway - cell viability counter screen (AID 1159517; calls by dose curve; further: nearly all actives have a fitted effect of over 50% in size; further: potency means the concentration at half of the fitted maximal effect)
Method in brief: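 Cells, HeLa ESRE-bla; density, 1,500/well; dosing, 5 hr at 37 C, 5% CO2; readout, CellTiter-Glo luminescence after 30 min RT.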

[14] = qHTS assay to identify small molecule antagonists of the retinoid-related orphan receptor gamma (ROR-gamma) signaling pathway - cell viability counter screen (AID 1159520); further: nearly all actives have a fitted effect of over 50% in size
Method in brief: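 Cytotoxicity was read from cellular ATP (CellTiter-Glo luminescence) after 16 hr at 37 C with 1 uM doxycycline induction. The inducer was added 2 hr after compound transfer to Tet-on ROR gamma CHO cells.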

[15] = target: Nuclear receptor ROR-gamma (Homo sapiens) (UniProt P51449); assay: qHTS assay to identify small molecule antagonists of the retinoid-related orphan receptor gamma (ROR-gamma) signaling pathway (AID 1159521)
Method in brief: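 Decreased RORE-driven luciferase luminescence indicates antagonism. Tet-on RORγ CHO cells received compound, then 1 uM final doxycycline 2 h later; signal read after 16 h incubation.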

[16] = qHTS assay to identify small molecule agonists of the AP-1 signaling pathway (AID 1159526; calls by dose curve; further: potency means the concentration at half of the fitted maximal effect)
[17] = target: Bile acid receptor (Homo sapiens) (UniProt Q96RI1); assay: qHTS assay to identify small molecule antagonists of the farnesoid-X-receptor (FXR) signaling pathway (AID 743217; active means well fitted inhibition curve with a large enough effect in the signal ratio in the repeat runs, not every such curve was filed as active; the % refers to the signal ratio)
Bile acid receptor (Homo sapiens), sequence (Q96RI1 whole entry, looked up): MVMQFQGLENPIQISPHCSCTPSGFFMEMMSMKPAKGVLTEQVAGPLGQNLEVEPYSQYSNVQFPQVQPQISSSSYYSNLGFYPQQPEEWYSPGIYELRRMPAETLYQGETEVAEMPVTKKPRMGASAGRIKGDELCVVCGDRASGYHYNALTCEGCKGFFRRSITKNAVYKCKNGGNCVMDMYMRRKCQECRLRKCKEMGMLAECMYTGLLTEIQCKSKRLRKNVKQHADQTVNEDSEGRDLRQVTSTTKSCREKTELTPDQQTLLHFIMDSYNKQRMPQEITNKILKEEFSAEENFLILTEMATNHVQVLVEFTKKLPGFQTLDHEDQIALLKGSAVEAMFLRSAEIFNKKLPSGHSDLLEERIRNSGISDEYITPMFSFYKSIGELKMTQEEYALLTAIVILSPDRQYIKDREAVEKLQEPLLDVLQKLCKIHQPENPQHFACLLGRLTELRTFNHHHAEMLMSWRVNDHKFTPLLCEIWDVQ
Method in brief: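 GeneBLAzer FXR-UAS-bla HEK 293T, CDCA-stimulated (50 uM final). Compound treatment 16 h, 37 °C. Detection: beta-lactamase cleavage of B/G FRET substrate, fluorescence.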

[18] = target: Bile acid receptor (Homo sapiens) (UniProt Q96RI1); assay: qHTS assay to identify small molecule agonists of the farnesoid-X-receptor (FXR) signaling pathway (AID 743220; active means well fitted activation curve with a large enough effect in the signal ratio in the repeat runs, not every such curve was filed as active; the % refers to the signal ratio)
Method in brief: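 Beta-lactamase reporter under UAS control in GeneBLAzer FXR HEK 293T cells (5000/well) measured with LiveBLAzer FRET substrate after 2 h at room temperature. Compound exposure lasted 16 h at 37C.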

[19] = target: Peroxisome proliferator-activated receptor delta (Homo sapiens) (UniProt Q03181); assay: qHTS assay to identify small molecule agonists of the peroxisome proliferator-activated receptor delta (PPARd) signaling pathway (AID 743212; calls by dose curve)
Method in brief: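 HEK293H UAS-bla reporter cells, human PPARd system; compounds delivered in DMSO after 5 h plating, then at 37 C. Beta-lactamase FRET read, 2 h RT substrate step.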

[20] = qHTS assay to identify small molecule agonists of the AP-1 signaling pathway - cell viability counter screen (AID 1159525; calls by dose curve; further: nearly all actives have a fitted effect of over 55% in size)
Method in brief: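 Luminescent ATP readout (Cell Titer Glo, 30 min RT), normalised to DMSO and tetra n-octyl ammonium bromide controls. Cells were ME-180 AP-1-bla in 0.5% dialyzed FBS Opti-MEM, with a 5 h, 37 °C compound exposure.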

| Structure (SMILES) | Potency [1] | Potency [2] | outcome [3] | Potency [4] | outcome [5] | outcome [6] | Potency [7] | Potency [8] | outcome [9] | outcome [10] | outcome [11] | outcome [12] | Potency [13] | outcome [14] | Potency [15] | Potency [16] | Potency [17] | outcome [18] | outcome [19] | outcome [20] |
| --- | --- | --- | --- | --- | --- | --- | --- | --- | --- | --- | --- | --- | --- | --- | --- | --- | --- | --- | --- | --- |
| O=c1cc[nH]c(=O)[nH]1 | inactive | inactive | inactive | inactive | inactive | inactive | inactive | inactive | inactive | inactive | inactive | inactive | inactive | inactive | inactive | inactive | – | – | – | – |
| O=C(O)CCCCC1CCSS1 (configuration not stated) | inactive | inactive | inactive | inactive | inactive | inactive | inactive | inactive | inactive | inactive | inactive | inactive | inactive | inactive | inactive | 27.5 µM (active) and inactive | – | – | – | – |
| CCCCOCCOCCOC(C)=O | inactive | inactive | inactive | – | inactive | inactive | inactive | inactive | inactive | inactive | inactive | inactive | inactive | inactive | inactive | inactive | – | – | – | – |
| C=C(C)OC(C)=O | inactive | inactive | – | – | inactive | inactive | inactive | inactive | inactive | inactive | inactive | inactive | inactive | inactive | inactive | inactive | – | – | – | – |
| N[C@@H](Cc1c[nH]c2ccccc12)C(=O)O | inactive | inactive | inactive | inactive | inactive | inactive | inactive | inactive | inactive | inactive | inactive | inactive | inactive | inactive | inactive | inactive | – | – | – | – |
| CCN(CC)CCOC(=O)c1ccc(N)cc1 | inactive | inactive | – | – | inactive | inactive | inactive | inactive | inactive | inactive | inactive | inactive | inactive | inactive | inactive | inactive | – | – | – | – |
| CCCCC/C(C=O)=C\c1ccccc1 | inactive | inactive | inactive | – | inactive | – | – | inactive | inactive | inactive | inactive | inactive | inactive | inactive | inactive | inactive | inactive | inactive | – | – |
| CC(=O)OC/C=C(C)/C=C/C=C(C)/C=C/C1=C(C)CCCC1(C)C | – | inactive | inactive | inactive | inactive | inactive | inactive | inactive | inactive | inactive | inactive | inactive | inactive | inactive | inactive | inactive | – | – | inactive | – |
| C[C@]12CC[C@@H]3c4ccc(O)cc4CC[C@H]3[C@@H]1CCC2=O | inactive | inactive | – | inactive | inactive | – | – | inactive | inactive | inactive | inactive | inactive | inactive | inactive | – | inactive | inactive | inactive | – | inactive |
| Nc1ccc(N=Nc2ccccc2)c(N)n1 | 43.9 µM (active) and inactive | inactive | inactive | inactive | inactive | inactive | inactive | inactive | inactive | inactive | inactive | – | inactive | inactive | inactive | inactive | – | – | – | inactive |
| NC(=O)N/N=C/c1ccc([N+](=O)[O-])o1 | inactive | inactive | – | – | inactive | inactive | inactive | inactive | inactive | inactive | inactive | inactive | inactive and 49 µM (active) | inactive | inactive | inactive | – | – | – | – |
| O=[N+]([O-])c1ccc(O)cc1 | inactive | inactive | inactive | inactive | inactive | inactive | inactive | inactive | inactive | inactive | inactive | inactive | inactive | inactive | – | inactive | – | – | – | – |
